Laboratory results taken from PubChem BioAssay AID1159580 (chemical genetic matrix, 2015).
Values joined by “and” are separate entries in the source; they are usually repeats but may differ in a detail not shown here. Identical values can stand only once. About 2,000 (36%) of roughly 5,500 compounds were called active. Roughly 18% stayed inconclusive and do not appear here. Cut-off read from the data, not from the text of the source: active = normalized growth mostly below about 0.91 (no sharp cut-off); inconclusive = no clear call, values can overlap the other calls; inactive = mostly above about 0.92. The list shows a part of the results.

Assay: chemical genetic growth profiling, strain panel (AID 1159580);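 note: tested at 20 µM; growth read once vehicle control cultures reached saturation at 30 °C; 1 = growth at the plate median or of vehicle wells; lower values mean less growth of the strain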
Conditions: S. cerevisiae deletion strains, growth OD
[1] = locus YAL013W, strain DEP1, active compounds read low
[2] = locus YMR263W, strain SAP30, active compounds read low
[3] = locus YNL128W, strain TEP1, active compounds read low
[4] = locus YDL101C, strain DUN1, active compounds read low
[5] = locus YGR052W, strain FMP48, active compounds read low
[6] = locus YHR030C, strain SLT2, active compounds read low
[7] = locus YHR079C, strain IRE1, active compounds read low
[8] = locus YHR082C, strain KSP1, active compounds read low
[9] = locus YJL095W, strain BCK1, active compounds read low
[10] = locus YJR066W, strain TOR1, active compounds read low
[11] = locus YKL203C, strain TOR2, active compounds read low
[12] = locus YLR113W, strain HOG1, active compounds read low
[13] = locus YNL183C, strain NPR1, active compounds read low
[14] = locus YNL207W, strain RIO2, active compounds read low
[15] = locus YOR119C, strain RIO1, active compounds read low
[16] = locus YOR231W, strain MKK1, active compounds read low
[17] = locus YPL256C, strain CLN2, active compounds read low

Measured: normalized growth

CC1=C(C)C(=O)C(CCCCC#CCCCC#CCO)=C(C)C1=O
inactive: [1] 0.995 | locus YAL040C, strain CLN3, active compounds read low 0.993 | locus YCL061C, strain MRC1 (second series), active compounds read low 1 | locus YDR363W, strain ESC2, active compounds read low 0.988 | locus YER002W, strain NOP16, active compounds read low 0.996 | [2] 1 | [3] 0.998 | locus YNL175C, strain NOP13, active compounds read low 1 | locus YNL197C, strain WHI3, active compounds read low 0.997 | locus YNL224C, strain SQS1, active compounds read low 0.984 | locus YOR083W, strain WHI5 (second series), active compounds read low 0.975

O=[N+]([O-])c1cc(C(F)(F)F)cc([N+](=O)[O-])c1Oc1ccc(Cl)c(Cl)c1
active: [1] 0.0591 | locus YBR229C, strain ROT2, active compounds read low 0.062 | [4] 0.0834 | locus YDL134C, strain PPH21, active compounds read low 0.0454 | locus YDR150W, strain NUM1, active compounds read low 0.0593 | locus YEL061C, strain CIN8, active compounds read low 0.053 | [5] 0.12 | locus YGR078C, strain PAC10, active compounds read low 0.0542 | locus YGR229C, strain SMI1, active compounds read low 0.0505 | [6] 0.0926 and 0.11 | [7] 0.11 | [8] 0.12 | locus YHR087W, strain rtc3, active compounds read low 0.0631 | [9] 0.12 | locus YJL187C, strain SWE1, active compounds read low 0.0563 | locus YJR043C, strain POL32, active compounds read low 0.0569 | [10] 0.11 | locus YJR075W, strain HOC1, active compounds read low 0.084 | locus YKL171W, strain NNK1, active compounds read low 0.101 | locus YKL190W, strain CNB1, active compounds read low 0.0457 | [11] 0.0962 | locus YLR039C, strain RIC1, active compounds read low 0.0653 | locus YLR058C, strain SHM2 (second series), active compounds read low 0.0562 | locus YLR085C, strain ARP6, active compounds read low 0.0698 | [12] 0.173 | locus YLR262C, strain YPT6, active compounds read low 0.0617 | locus YML094W, strain GIM5, active compounds read low 0.0673 | locus YMR219W, strain ESC1, active compounds read low 0.0518 | [2] 0.0593 | [3] 0.0548 | locus YNL153C, strain GIM3, active compounds read low 0.0599 | [13] 0.146 | [14] 0.108 | locus YNL298W, strain CLA4 (second series), active compounds read low 0.0706 | locus YNL322C, strain KRE1, active compounds read low 0.0592 | locus YNR030W, strain Alg12, active compounds read low 0.0612 | locus YOL006C, strain TOP1, active compounds read low 0.068 | [15] 0.095 | [16] 0.113 | locus YPL055C, strain LGE1, active compounds read low 0.0764 | locus YPL241C, strain CIN2, active compounds read low 0.061 | [17] 0.135 | locus YPR135W, strain CTF4, active compounds read low 0.184

COc1ccc(Oc2ccc([N+](=O)[O-])cc2C(=O)O/N=C(/N)c2ccc(C(F)(F)F)cc2)cc1
inactive: locus YAR019C, strain CDC15, active compounds read low 1 | locus YBL105C, strain PKC1, active compounds read low 0.991 | locus YBR135W, strain CKS1, active compounds read low 0.991 | locus YBR136W, strain MEC1, active compounds read low 0.996 | locus YBR160W, strain CDC28, active compounds read low 0.997 | locus YDL017W, strain CDC7, active compounds read low 1 | locus YDL028C, strain MPS1, active compounds read low 1 | [4] 0.988 | locus YDL108W, strain KIN28, active compounds read low 0.99 | locus YDL132W, strain cdc53, active compounds read low 0.982 | locus YDL214C, strain PRR2, active compounds read low 1.01 | locus YDR052C, strain DBF4, active compounds read low 1 | locus YDR054C, strain cdc34, active compounds read low 0.99 | locus YDR226W, strain ADK1, active compounds read low 0.987 | locus YDR477W, strain SNF1, active compounds read low 0.999 | locus YER123W, strain YCK3, active compounds read low 0.983 | locus YER133W, strain GLC7, active compounds read low 1 | locus YFL009W, strain cdc4, active compounds read low 0.998 | locus YFL029C, strain CAK1, active compounds read low 1 | locus YFR003C, strain YPI1, active compounds read low 1.01 | locus YFR019W, strain FAB1, active compounds read low 1 | locus YFR028C, strain CDC14, active compounds read low 0.998 | locus YGR040W, strain KSS1, active compounds read low 1 | [5] 1.01 | locus YGR092W, strain DBF2, active compounds read low 1.03 | [6] 0.92 | [7] 1 | [8] 1.11 | locus YHR205W, strain SCH9, active compounds read low 0.991 | locus YIL147C, strain SLN1, active compounds read low 1 | [9] 1 | locus YJL128C, strain PBS2, active compounds read low 0.957 | locus YJL157C, strain FAR1, active compounds read low 1.02 | locus YJR016C, strain ILV3, active compounds read low 1 | locus YJR066W, strain TOR1 (second series), active compounds read low 0.964 | [10] 1.07 | locus YKL048C, strain ELM1, active compounds read low 0.995 | locus YKL067W, strain YNK1, active compounds read low 0.999 | locus YKL101W, strain HSL1, active compounds read low 0.998 | locus YKL193C, strain SDS22, active compounds read low 1 | [11] 1.03 | [12] 0.919 | locus YLR133W, strain CKI1, active compounds read low 1.01 | locus YLR403W, strain SFP1, active compounds read low 1.01 | locus YML070W, strain DAK1, active compounds read low 1.01 | locus YMR001C, strain CDC5, active compounds read low 1.01 | locus YMR205C, strain PFK2 (second series), active compounds read low 0.989 | locus YMR277W, strain FCP1, active compounds read low 1.01 | locus YNL006W, strain LST8, active compounds read low 1 | locus YNL020C, strain ARK1, active compounds read low 1.02 | locus YNL161W, strain CBK1, active compounds read low 0.994 | [13] 1.04 | [14] 1 | locus YNL222W, strain SSU72, active compounds read low 0.997 | locus YNL307C, strain MCK1 (second series), active compounds read low 1 | locus YOL078W, strain AVO1, active compounds read low 1 | locus YOL136C, strain PFK27, active compounds read low 1.01 | locus YOR061W, strain CKA2, active compounds read low 1.01 | [15] 1.06 | [16] 0.985 | locus YOR329C, strain SCD5, active compounds read low 1 | locus YPL031C, strain PHO85, active compounds read low 0.988 | locus YPL153C, strain RAD53, active compounds read low 0.995 | locus YPL204W, strain HRR25, active compounds read low 1.01 | locus YPL209C, strain IPL1, active compounds read low 1 | [17] 0.927 | locus YPR025C, strain CCL1, active compounds read low 0.999 | locus YPR106W, strain ISR1, active compounds read low 0.993 | locus YPR111W, strain DBF20, active compounds read low 0.986 | strain NNK1, active compounds read low 0.982 | strain TSCII, active compounds read low 1
